Experimental data reported in PubChem BioAssay AID1159580 (chemical genetic matrix, 2015).
Where “and” joins values, the source holds several entries; their conditions need not be identical. Equal values may be shown once. The campaign covered roughly 5,500 compounds. About 2,000 (36%) were called active. Roughly 18% stayed inconclusive and do not appear here. Cut-off read from the data, not from the text of the source: active = normalized growth mostly below about 0.91 (no sharp cut-off); inconclusive = no clear call, values can overlap the other calls; inactive = mostly above about 0.92. Some of the results follow.

Test: chemical genetic growth profiling, strain panel (AID 1159580);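 note: tested at 20 µM; growth read once vehicle control cultures reached saturation at 30 °C; 1 = growth at the plate median or of vehicle wells; lower values mean less growth of the strain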
Settings: S. cerevisiae deletion strains, growth OD

Measured: normalized growth

COc1ccc2[nH]cc(CCN)c2c1
inactive: locus YAL013W, strain DEP1, hits give low values 0.982 | locus YAL021C, strain ccr4, hits give low values 1.04 | locus YAL026C, strain drs2, hits give low values 0.987 | locus YAL030W, strain snc1, hits give low values 0.995 | locus YAL040C, strain CLN3, hits give low values 0.967 | locus YBL061C, strain skt5, hits give low values 0.989 | locus YBR009C, strain hhf1, hits give low values 1.02 | locus YBR021W, strain FUR4, hits give low values 0.985 | locus YBR023C, strain chs3, hits give low values 1 | locus YBR171W, strain sec66, hits give low values 0.993 | locus YBR229C, strain ROT2, hits give low values 0.95 | locus YBR231C, strain swc5, hits give low values 0.986 | locus YBR279W, strain paf1, hits give low values 0.995 | locus YCL011C, strain gbp2, hits give low values 1.01 | locus YCL016C, strain dcc1, hits give low values 1.02 | locus YCL029C, strain bik1, hits give low values 0.998 | locus YCL061C, strain MRC1 (second series), hits give low values 1 | locus YCL061C, strain MRC1, hits give low values 0.998 | locus YCL069W, strain vba3, hits give low values 0.992 | locus YCR088W, strain abp1, hits give low values 0.99 | locus YDL005C, strain med2, hits give low values 1.02 | locus YDL035C, strain GPR1, hits give low values 0.985 | locus YDL040C, strain nat1, hits give low values 0.991 | locus YDL074C, strain BRE1, hits give low values 0.999 | locus YDL101C, strain DUN1, hits give low values 0.989 | locus YDL134C, strain PPH21, hits give low values 0.973 | locus YDL185W, strain tfp1, hits give low values 0.97 | locus YDL192W, strain arf1, hits give low values 0.989 | locus YDR001C, strain nth1, hits give low values 0.989 | locus YDR069C, strain doa4, hits give low values 0.971 | locus YDR101C, strain arx1, hits give low values 0.998 | locus YDR137W, strain rgp1, hits give low values 1.01 | locus YDR150W, strain NUM1, hits give low values 0.963 and 0.992 | locus YDR159W, strain sac3, hits give low values 0.933 | locus YDR162C, strain NBP2, hits give low values 0.945 | locus YDR195W, strain ref2 0.951 | locus YDR297W, strain sur2, hits give low values 0.989 | locus YDR318W, strain mcm21, hits give low values 0.995 | locus YDR334W, strain swr1, hits give low values 0.982 | locus YDR335W, strain msn5, hits give low values 0.995 | locus YDR363W, strain ESC2, hits give low values 0.978 | locus YDR388W, hits give low values 0.986 | locus YDR392W, strain spt3, hits give low values 0.951 | locus YDR502C, strain sam2, hits give low values 0.995 | locus YEL003W, strain gim4, hits give low values 0.986 | locus YEL037C, strain rad23, hits give low values 0.988 | locus YEL061C, strain CIN8 (second series), hits give low values 0.989 | locus YEL061C, strain CIN8, hits give low values 0.977 | locus YER002W, strain NOP16, hits give low values 1.01 | locus YER015W, strain faa2, hits give low values 1 | locus YER016W, strain bim1, hits give low values 0.991 | locus YER110C, hits give low values 0.964 | locus YER111C, strain swi4, hits give low values 1 | locus YER155C, strain BEM2 (second series), hits give low values 0.978 | locus YER155C, strain BEM2, hits give low values 0.993 | locus YER167W, strain BCK2, hits give low values 0.987 | locus YFR010W, strain ubp6, hits give low values 0.979 | locus YGL078C, strain dbp3, hits give low values 0.984 | locus YGL086W, strain mad1, hits give low values 0.966 | locus YGL167C, strain pmr1, hits give low values 0.994 | locus YGL173C, strain kem1, hits give low values 0.997 | locus YGL227W, strain vid30, hits give low values 0.983 | locus YGL240W, strain doc1, hits give low values 0.986 | locus YGL248W, strain PDE1, hits give low values 0.981 | locus YGL253W, strain hxk2, hits give low values 0.974 | locus YGR078C, strain PAC10, hits give low values 0.999 | locus YGR135W, strain pre9, hits give low values 0.989 | locus YGR229C, strain SMI1, hits give low values 1.02 | locus YGR252W, strain gcn5, hits give low values 0.843 | locus YHR013C, strain ard1, hits give low values 0.973 | locus YHR027C, strain rpn1, hits give low values 1 | locus YHR030C, strain SLT2, hits give low values 0.985 | locus YHR079C, strain IRE1 (second series), hits give low values 0.992 | locus YHR094C, strain hxt1, hits give low values 0.984 | locus YHR129C, strain ARP1, hits give low values 0.996 | locus YHR142W, strain chs7, hits give low values 1 | locus YHR200W, strain rpn10, hits give low values 0.991 | locus YIL066C, strain RNR3, hits give low values 0.99 | locus YIL073C, strain SPO22, hits give low values 0.938 | locus YIL125W, strain kgd1, hits give low values 0.975 | locus YIR030C, strain dcg1, hits give low values 0.976 | locus YJL092W, strain hpr5, hits give low values 0.999 | locus YJL095W, strain BCK1 (second series), hits give low values 0.992 | locus YJL095W, strain BCK1, hits give low values 1.04 | locus YJL115W, strain asf1, hits give low values 0.99 | locus YJL129C, strain trk1, hits give low values 0.995 | locus YJL134W, strain LCB3, hits give low values 0.988 | locus YJL154C, strain vps35, hits give low values 0.981 | locus YJL164C, strain tpk1, hits give low values 1.02 | locus YJL166W, strain qcr8, hits give low values 1.01 | locus YJL168C, strain set2, hits give low values 0.999 | locus YJL187C, strain SWE1 (second series), hits give low values 0.993 | locus YJL187C, strain SWE1, hits give low values 1.01
